The values below come from PubChem BioAssay.

The subject of assay [1] is Plasmodium falciparum Sir2 (PF13_0152, Sir2A). Briefly: Plasmodium falciparum Sir2A binding compounds – biochemical, small-molecule microarray, 635 nm fluorescence, primary screen (AID 1098).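 Further: score merges spot fluorescence intensity with its signal-to-noise ratio.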 Particulars: fluorescence 635 nm, higher = more signal.
Assay [2] in a line: probe aDKK1 binding to arrayed compounds – biochemical, biotinylated probe, 635/667 nm fluorescence, primary screen (AID 1099).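 Further: score merges 667nm spot fluorescence with signal to noise across triplicate slides; reference of the scale not given here.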 The note with it: small-molecule microarray, higher = more signal.
Assay [3] in a line: probe aCHRDL2 binding to arrayed compounds – biochemical, biotinylated probe, 635/667 nm fluorescence, primary screen (AID 1100). The note with it: small-molecule microarray, higher = more signal.
A short description of assay [4]: change in splice reporter luminescence, either direction, cell-based, HEK293, spliceosome inhibition project, primary screen (AID 1101).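 Further: HEK293 cells carrying a splicing-competent luciferase reporter gene; test concentration not given here.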 The note with it: HEK293 splicing luciferase reporter, 24 h, higher = more signal, called active from +8 up or from −8 down. In general terms: A reporter such as luciferase makes a cellular process visible.
For assay [5], the target named is Fibroblast growth factor 10 (Homo sapiens) (UniProt O15520). Briefly: compounds binding fibroblast growth factor 10 – biochemical, small-molecule microarray, 635 nm fluorescence, primary screen (AID 1102). The note with it: FGF10 binding, fluorescence 635 nm, higher = more signal.
Sequence of Fibroblast growth factor 10 (Homo sapiens) (O15520 whole entry, looked up): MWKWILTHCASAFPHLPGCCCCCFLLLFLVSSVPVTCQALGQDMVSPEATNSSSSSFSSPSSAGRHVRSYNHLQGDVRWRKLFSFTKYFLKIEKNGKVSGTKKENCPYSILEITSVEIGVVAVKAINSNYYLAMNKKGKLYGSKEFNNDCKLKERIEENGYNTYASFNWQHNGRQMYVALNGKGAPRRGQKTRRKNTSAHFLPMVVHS
Assay [6] concerns glycogen synthase kinase-3 (GSK3A per assay name; protocol says GSK3B). The assay can be described thus: compounds binding glycogen synthase kinase-3 – biochemical, small-molecule microarray, 635 nm fluorescence, GSK3A, primary screen (AID 1103). Further: the record names both GSK3A and GSK3B. The note with it: fluorescence 635 nm, higher = more signal.
For assay [7], the target named is Epidermal growth factor receptor (Homo sapiens) (UniProt P00533). The assay can be described thus: compounds binding epidermal growth factor receptor – biochemical, small-molecule microarray, 635 nm fluorescence, primary screen (AID 1104).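 Further: score merges 667 nm emission intensity with spot signal to noise over triplicate slides.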 Particulars: EGFR binding, higher = more signal.
Sequence of Epidermal growth factor receptor (Homo sapiens) (P00533 whole entry, looked up): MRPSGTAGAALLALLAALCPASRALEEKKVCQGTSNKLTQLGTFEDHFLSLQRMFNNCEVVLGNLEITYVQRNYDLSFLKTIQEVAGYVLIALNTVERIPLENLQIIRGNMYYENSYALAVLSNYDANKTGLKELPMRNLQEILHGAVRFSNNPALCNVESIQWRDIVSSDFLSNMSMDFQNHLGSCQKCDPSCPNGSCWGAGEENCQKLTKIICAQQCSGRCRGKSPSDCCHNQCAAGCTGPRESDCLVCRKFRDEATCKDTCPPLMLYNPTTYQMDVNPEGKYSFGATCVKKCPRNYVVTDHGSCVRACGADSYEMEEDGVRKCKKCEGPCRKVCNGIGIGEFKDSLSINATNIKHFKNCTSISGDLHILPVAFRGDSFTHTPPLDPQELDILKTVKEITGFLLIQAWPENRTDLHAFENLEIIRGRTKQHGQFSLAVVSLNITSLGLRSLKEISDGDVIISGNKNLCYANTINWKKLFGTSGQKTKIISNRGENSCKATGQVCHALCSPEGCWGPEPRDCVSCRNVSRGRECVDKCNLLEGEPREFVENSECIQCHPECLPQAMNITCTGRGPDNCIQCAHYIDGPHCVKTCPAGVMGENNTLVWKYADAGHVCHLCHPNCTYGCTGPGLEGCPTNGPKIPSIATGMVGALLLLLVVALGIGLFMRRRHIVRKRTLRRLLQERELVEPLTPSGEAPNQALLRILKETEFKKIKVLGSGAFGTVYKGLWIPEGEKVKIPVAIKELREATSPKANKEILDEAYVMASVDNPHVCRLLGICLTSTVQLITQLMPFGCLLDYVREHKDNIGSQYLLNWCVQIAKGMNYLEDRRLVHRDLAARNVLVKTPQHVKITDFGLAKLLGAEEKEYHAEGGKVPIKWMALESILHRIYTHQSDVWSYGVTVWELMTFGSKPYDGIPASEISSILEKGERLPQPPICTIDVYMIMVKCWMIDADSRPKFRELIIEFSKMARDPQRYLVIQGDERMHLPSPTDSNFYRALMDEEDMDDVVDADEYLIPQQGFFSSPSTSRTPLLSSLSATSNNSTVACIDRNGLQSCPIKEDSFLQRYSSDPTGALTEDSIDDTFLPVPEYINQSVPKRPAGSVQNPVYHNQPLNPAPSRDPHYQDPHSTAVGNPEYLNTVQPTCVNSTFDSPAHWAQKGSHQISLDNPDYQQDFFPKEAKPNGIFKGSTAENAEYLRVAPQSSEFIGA
The target of assay [8] is Follistatin-related protein 3 (Homo sapiens) (UniProt O95633). Briefly: compounds binding follistatin-related protein 3 – biochemical, small-molecule microarray, 635 nm fluorescence, primary screen (AID 1105).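 Further: score merges emission near 667 nm and signal to noise per printed spot across three slides.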 The note with it: FSTL3 binding, higher = more signal.
Sequence of Follistatin-related protein 3 (Homo sapiens) (O95633 whole entry, looked up): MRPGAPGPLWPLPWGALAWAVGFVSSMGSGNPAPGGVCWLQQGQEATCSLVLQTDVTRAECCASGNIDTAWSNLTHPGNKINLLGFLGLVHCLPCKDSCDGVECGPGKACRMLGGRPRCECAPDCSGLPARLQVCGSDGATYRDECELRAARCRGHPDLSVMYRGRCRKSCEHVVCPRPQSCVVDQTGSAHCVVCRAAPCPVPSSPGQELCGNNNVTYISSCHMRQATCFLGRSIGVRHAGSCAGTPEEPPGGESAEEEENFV
The target in assay [9] is Dickkopf-related protein 1 (Homo sapiens) (UniProt O94907). Briefly: small molecules binding DKK1 protein – biochemical, small-molecule microarray, 635 nm fluorescence scan, primary screen (AID 1106).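 Further: score merges emission near 667 nm with signal to noise over three replicate slides.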 Particulars: higher = more signal.
Sequence of Dickkopf-related protein 1 (Homo sapiens) (O94907 whole entry, looked up): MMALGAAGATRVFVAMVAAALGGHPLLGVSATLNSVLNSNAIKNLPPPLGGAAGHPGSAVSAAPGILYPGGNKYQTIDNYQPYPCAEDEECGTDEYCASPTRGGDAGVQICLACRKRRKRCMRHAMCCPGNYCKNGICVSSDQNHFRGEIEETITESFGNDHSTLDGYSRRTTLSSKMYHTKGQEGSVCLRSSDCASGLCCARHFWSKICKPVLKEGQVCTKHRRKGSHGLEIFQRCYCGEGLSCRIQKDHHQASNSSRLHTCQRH
Assay [10] has as its system Inhibin beta A chain (activin A). The assay can be described thus: small molecules binding activin A – biochemical, small-molecule microarray, 635 nm fluorescence scan, primary screen (AID 1107).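 Further: mouse activin A protein probed at 4.33 µg/mL on printed slides; score merges bound-protein fluorescence near 667 nm with spot signal-to-noise.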 Particulars: INHBA, higher = more signal.

Active and inactive are the calls of the source.

Take `COc1ccc([Si](C)(C)[C@@H]2[C@@H](CCO)O[C@]3(C(=O)N(Cc4ccccc4)c4ccc(N5C(=O)c6ccccc6Oc6ccccc65)cc43)[C@H]2C)cc1`: the composite z-score in assay [1] was 0.0104; in assay [2], -0.171; in [3], 0.462; in assay [5], -0.673; in assay [6] it was -1.02; in assay [7], -1.04. The results for the composite z-score in [8], in [9] and in assay [10] were -0.398, -0.328 and -0.0458, respectively. Besides, the z-score in assay [4] is -1.28 (inactive).
As to `C=C(COC)/C(=C/C[C@@H](OC(C)=O)c1ccccc1OCCO)c1cc(C(=O)OC)ccc1OC`, the composite z-score in assay [1] was 1.01; in assay [2], -0.0445; in assay [3] it was 0.012; in assay [5], 1.23; in assay [6], -0.208; in assay [7] it was -0.676. The composite z-score in assay [8] is -0.0333; in [9] it was -0.343; in assay [10] it was 0.416. In addition, the z-score in assay [4] was 0.846 (inactive).
`C=CCOC(=O)[C@H]1[C@@H]2C(=O)O[C@@H](c3ccccc3)[C@@H](c3ccccc3)N2[C@@H](c2ccc(OCCOC(=O)[C@H]3C[C@H]4C(=O)NCC(=O)N4[C@H]3c3ccc(O)cc3)cc2)[C@]12C(=O)Nc1ccc(I)cc12`: the composite z-score was 1.41 in assay [1]; -0.144 in assay [2]; -0.335 in assay [3]; 0.669 in assay [5]; 0.821 in assay [6]; 0.63 in assay [7]. Besides, the values for the composite z-score in assay [8], in [9] and in [10] were 0.915, 1.12 and 0.236, respectively. In [4], the z-score was 0.0882 (inactive).
On to `O=C(NCC(F)(F)F)[C@@H]1c2ccccc2C(=O)N(CC23CC4CC(CC(C4)C2)C3)[C@H]1c1ccc(CO)cc1`, for which the composite z-score in assay [1] was 0.586; in assay [2], -0.0677; in assay [3] it was -0.217; in assay [5], 0.75; in assay [6], 0.804; in assay [7], 0.169. Moreover, the results for the composite z-score in [8], in assay [9] and in assay [10] were 0.858, 0.26 and 0.47, respectively. Moreover, the z-score in assay [4] is -1.32 (inactive).
With `O=C1O[C@H](c2ccccc2)[C@H](c2ccccc2)N2[C@H]1[C@@H](C(=O)NC[C@H](O)c1ccccc1)[C@]1(C(=O)Nc3ccc(C#CCCO)cc31)[C@H]2c1ccccc1OCCO`, the composite z-score was 1.51 in assay [1]; -0.232 in assay [2]; 0.558 in assay [3]; 0.458 in assay [5]; -0.495 in assay [6]; -0.297 in [7]. Besides, the composite z-score in [8] was 0.577; in [9], -0.515; in [10], 0.205. Moreover, the z-score in assay [4] is 0.0927 (inactive).
Regarding `O=C1O[C@@H](c2ccccc2)[C@@H](c2ccccc2)N2[C@@H](c3ccc(OCCO)cc3)[C@]3(C(=O)Nc4ccc(C#CCCO)cc43)[C@@H](C(=O)Nc3nc4ccccc4s3)[C@H]12`, the composite z-score in assay [1] was 1.08; in [2] it was 0.49; in [3] it was 0.683; in assay [5], 0.975; in [6] it was 1.29; in assay [7] it was 0.367. In addition, the composite z-score in [8] is 1.08; in assay [9], 0.0321; in [10], 0.655. In assay [4], the z-score was -0.288 (inactive).
On to `COCCOC(=O)N1C(=O)[C@@]2(c3cc(C#CCC(C(=O)OC)C(=O)OC)ccc31)[C@H](C(=O)N1CCc3cc(OC)c(OC)cc3C1)[C@H]1C(=O)O[C@H](c3ccccc3)[C@H](c3ccccc3)N1[C@@H]2c1ccc(O)cc1`, for which the composite z-score was 0.86 in assay [1]; 0.148 in assay [2]; 0.0085 in [3]; 1.24 in assay [5]; 0.636 in assay [6]; 0.868 in assay [7]. Besides, the composite z-score in assay [8] stood at 1.47; in [9], 1.62; in assay [10], 0.418. The z-score in [4] was 1.5 (inactive).
`COCCOC(=O)N1C(=O)[C@@]2(c3cc(C#CC4(O)CCCCCC4)ccc31)[C@H](C(=O)NC[C@H](O)c1ccccc1)[C@H]1C(=O)O[C@H](c3ccccc3)[C@H](c3ccccc3)N1[C@@H]2c1ccc(O)cc1`: the composite z-score in assay [1] is 1.36; in [2] it was 0.203; in [3], 0.316; in assay [5] it was 0.779; in assay [6] it was 1.29; in assay [7], -0.0406. In addition, the composite z-score in assay [8] was 0.334; in assay [9], -0.0026; in assay [10], 0.386. Moreover, in [4], the z-score is 0.209 (inactive).
In the case of `Cc1ccc(S(=O)(=O)N2[C@@H](c3ccccc3)C(C(=O)O)=CC[C@H]2c2ccc(C#N)cc2)cc1`, the composite z-score in assay [1] turned out to be 1.16; in assay [2], 0.543; in assay [3], 0.864; in assay [5], 0.888; in assay [6] it was 0.379; in [7], 0.0164. For the same molecule, the composite z-score in assay [8] is 0.273; in assay [9], -0.522; in [10], 0.667. Besides, in [4], the z-score is -0.0152 (inactive).
As to `COc1ccc([Si](C)(C)[C@H]2[C@H](CCn3cc([C@H](O)c4ccccc4)nn3)O[C@@]3(C(=O)N(c4ccccc4)c4ccccc43)[C@@H]2C)cc1`, the composite z-score was 0.459 in assay [1]; -0.125 in assay [2]; 0.0759 in assay [3]; 0.355 in assay [5]; -0.44 in assay [6]; -0.166 in assay [7]. In addition, the composite z-score in assay [8] is 0.34; in assay [9], -0.0331; in assay [10], -0.168. In assay [4], the z-score was -0.299 (inactive).
Take `CC(=O)c1ccc(C(O)C2C=CC3C(=O)N(C)C(=O)C3N2NC(=O)OC(C)(C)C)cc1` (stereo not given): the composite z-score is 1.44 in [1]; 0.86 in assay [2]; 0.948 in [3]; 1.17 in [5]; 0.944 in [6]; -0.499 in assay [7]. Also, the composite z-score is 0.425 in assay [8], -0.698 in [9] and -0.149 in [10]. Further, in assay [4], the z-score was 1.66 (inactive).
As for `C=CCC(OC(C)=O)[C@@H]1[C@@H](N(Cc2cc3ccccc3o2)C(=O)c2cccc3ccccc23)c2cc(OCCCO)ccc2N1C(=O)c1ccc2ccccc2c1` (stereo not given in full), the composite z-score is -0.459 in assay [1]; 0.245 in assay [2]; 0.246 in assay [3]; 0.0473 in assay [5]; -0.553 in [6]; -0.0798 in assay [7]. Also, the composite z-score in assay [8] was determined as 0.182; in [9], 0.0022; in assay [10], 0.867. For the same molecule, in assay [4], the z-score was -1.18 (inactive).
In the case of `[N-]=[N+]=NCc1ccccc1C[C@]1(C(=O)NCc2ccccc2)N=C(c2ccc(OCCCO)cc2)O[C@H]1c1ccccc1CN=[N+]=[N-]`, the composite z-score in assay [1] is 1.03; in [2] it was 1.22; in assay [3], 0.889; in assay [5], -0.0516; in assay [6], 0.412; in assay [7] it was -0.253. The values for the composite z-score in assay [8], in [9] and in [10] were 0.0358, -0.726 and 0.794, respectively. Further, the z-score in assay [4] is -1.33 (inactive).
Turning to `COCCCN1C(=O)[C@@]2(Cc3ccccc31)c1ccccc1C(=O)N(Cc1ccccc1OC)[C@H]2c1ccc(CO)cc1`, the composite z-score in assay [1] was -0.909; in assay [2] it was 0.612; in assay [3], 0.9; in [5] it was -0.426; in assay [6], -0.428; in assay [7] it was -0.352. Besides, the composite z-score was 0.154 in assay [8], 0.514 in [9] and 0.157 in assay [10]. Moreover, the z-score in assay [4] is 0.307 (inactive).
